# This is part of a sample that, as a whole, favours compounds with a hit. Of some 83,000 tested, about 20% had one in any assay.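 Method: cells in 96-well plates; compound added at one concentration; 48 h incubation; percent growth measured; values under 10 scored active.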 Values without a mark were called inactive. Activity calls are given as the source filed them.
# What was measured:
# Test in all cases: NCI-60 one-dose screen, 48 h (100 = growth as untreated, 0 = no growth, -100 = all killed)
# Details in all cases: 10 µM unless noted
# [1] = system: HCT-15 colon
# [2] = system: HT29 colon
# [3] = system: SNB-75 CNS
# [4] = system: SNB-19 CNS
# [5] = system: U251 CNS
# [6] = system: PC-3 prostate
# [7] = system: SK-MEL-5 melanoma
# [8] = system: UACC-62 melanoma
# [9] = system: LOX IMVI melanoma
# [10] = system: SK-MEL-28 melanoma
Structure (SMILES),growth [1],growth [2],growth [3],growth [4],growth [5],growth [6],growth [7],growth [8],growth [9],growth [10]
Cc1ccc2nc3nc4ccc[nH]c4cc3c2c1,60.4%,76.8%,72.3%,97.3%,92.5%,87.5%,71.7%,94.3%,97.9%,116%
COc1ccc(C2C(c3ccccc3)C(=O)N2c2cc(OC)c(OC)c(OC)c2)cc1I (stereo not given),13.1%,1.74% (active),57.5%,33.4%,15.4%,22.2%,-41% (active),28.1%,24.3%,60.3%
N#Cc1ccc(C2C3=C(CCCC3=O)OC3=C2C(=O)c2ccccc2C3=O)cc1 (stereo not given),74.5%,97.1%,62.6%,105%,70%,72.6%,61.1%,35.1%,9.4% (active),112%
COc1ccc2[nH]c3nc4cnccc4cc3c2c1,97.9%,99.7%,97.5%,105%,98.9%,104%,108%,117%,105%,114%
N#Cc1ccc(N2Cc3cc(Cl)ccc3OC3=C2C(=O)N(Cc2ccc(F)cc2)C3=O)cc1,-54.9% (active),-59.1% (active),-3.4% (active),57.8%,-61.1% (active),11.8%,-33.1% (active),-41.1% (active),-93% (active),-64.1% (active)
Cc1cccc(C)c1NC(=O)CN(CC(C)C)CC(O)COc1ccccc1 (stereo not given),90.7%,85.5%,86.6%,108%,99.7%,86.3%,95.5%,83.9%,95.3%,109%
CCCCC(=O)Nc1c(C(=O)Nc2ccccc2)sc2nc3c(cc12)C(OC(=O)CCCC)CCC3 (stereo not given),81.3%,79.4%,89.3%,97.2%,79.8%,90.7%,84.5%,87.6%,85.1%,110%
CCN(CC)c1ccc2c(c1)Oc1nc(N)c(C#N)c(N)c1C2Sc1ccc(OC)cc1 (stereo not given),2.89% (active),-61.6% (active),-10% (active),20.9%,-36.4% (active),1.15% (active),1.93% (active),-16.9% (active),-63.6% (active),29.3%
C=C1C(=O)O[C@H]2[C@H]1CC/C(C=Nc1c(N)cc(F)cc1Br)=C\CC[C@@]1(C)O[C@@H]21,30.6%,36.4%,91.2%,76.7%,87.3%,58.3%,96.9%,90.1%,66.2%,80%
Nc1n[nH]c2cccc(C#Cc3cccc(NC(=O)c4cc(N5CCOCC5)cc(C(F)(F)F)c4)c3)c12,36.9%,22.6%,71.5%,83.9%,56.3%,69%,55.7%,14%,18.6%,24.5%
O=C(O)COc1ccc2c(=O)c3sc4c(=O)c5ccccc5c(=O)c4c3c(=O)c2c1,-75% (active),-37.4% (active),-42% (active),0.0814% (active),29.8%,54%,-99.6% (active),-91.4% (active),-37.6% (active),-16.2% (active)
O=C(/C(=C\c1c(-c2ccccc2)[nH]c2ccccc12)S(=O)(=O)c1ccccc1)c1ccccc1,57.4%,65.9%,45.4%,73.8%,58.6%,16.6%,47.7%,39.8%,58.9%,76.2%
CCC1S/C(=N\N=C(/C)c2ccc[nH]2)N(c2ccccc2)C1=O (stereo not given),96.1%,87.4%,105%,106%,108%,94.2%,79%,101%,110%,110%
CCCCOc1nc2ccc(C)cc2cc1/C=C/C(=O)/C=C/c1ccc2c(c1)OCO2,97.8%,63.6%,97.1%,92.9%,48.4%,72.4%,77.6%,75.6%,77.3%,109%
O=C(NC[C@H](O)CN1CCc2ccccc2C1)c1cc(NC2COC2)ncn1,103%,86.9%,74%,99%,102%,107%,107%,91.8%,93.9%,88.3%
C#C[C@@]1(O)[C@@H](CO)O[C@@H](n2cc(F)c3c(N)ncnc32)[C@@H]1O,-5.29% (active),5.9% (active),-34.3% (active),20.7%,8.64% (active),5.02% (active),-86.9% (active),-51.9% (active),-66.3% (active),45.2%
Cc1c(O)c(=O)ccn1-c1nc2ccccc2s1,38.2%,93.8%,95.7%,110%,84.1%,90.4%,96.2%,98.3%,86.7%,107%
NS(=O)(=O)c1ccc(-n2ncc(NC(=O)Nc3ccc(S(=O)(=O)Nc4nccs4)cc3)c2-c2ccccc2)cc1,104%,99.9%,65.7%,103%,102%,111%,105%,98.4%,101%,102%
Nc1ccc(C2=NN(C(=O)c3cc(-c4ccc(Cl)cc4)nc4ccccc34)C(c3ccccc3)C2)cc1 (stereo not given),25.5%,12.2%,40.2%,34.1%,40.1%,26.8%,25.9%,38.9%,42.5%,58.8%
CC(=O)c1ccc(NC(=O)CSc2nnc(-c3cc(-c4ccc(Cl)cc4)nc4ccccc34)o2)cc1,76.9%,84.3%,82.7%,78%,28.6%,79.5%,90.5%,95.7%,46.1%,107%
CC[C@]12C=CCN3CC[C@@]4(c5cc(NC(=O)CCC(=O)O[C@H]6CC[C@H]7[C@@H]8CC[C@H]9CC(=O)CC[C@]9(C)[C@H]8CC[C@]67C)c(OC)cc5N(C)[C@H]4[C@@](O)(C(=O)OC)[C@@H]1OC(C)=O)[C@@H]32,58.2%,39%,57.1%,84.7%,64.3%,47.7%,54.4%,81.2%,78.1%,92.5%
O=C(/C(=C/c1ccc([N+](=O)[O-])cc1)SCc1ccc(F)cc1)c1ccc(Cl)cc1,5.41% (active),8.59% (active),83.3%,47.4%,0.994% (active),47.4%,54.2%,37.5%,3.68% (active),93.1%
O=C1Nc2ccc(Cl)cc2/C1=N/c1nc(-c2ccc(F)cc2)cs1,43.9%,22.6%,58.6%,34.1%,25.4%,17.4%,41.7%,7.64% (active),19.5%,42.6%
C=C1C(=O)O[C@H]2[C@H]1CC/C(COC(=O)c1cn(C)c3ccccc13)=C\CC[C@@]1(C)O[C@@H]21,-44.9% (active),-77.2% (active),59%,25.6%,11.7%,-55.1% (active),4.24% (active),-51.1% (active),-86.5% (active),-22% (active)
